Assay results reported in PubChem BioAssay (EPA / NIEHS).
The source holds several records for some structures; these can differ, active in one and inactive in another. Calls of active or inactive are those of the source. Rule for the calls: active = hit-call score of the fitted dose curve at least 0.9, where 1 is the maximum; inactive = score below 0.9.

Read-out: Monokine induced gamma interferon (MIG), CXCL9 (gene 4283)
Experiment: BSK_SAg_MIG: BioMAP Diversity Plus: SAg Assay for Monokine induced gamma interferon (MIG) Biomarker Activity (AID 2283092)
Conditions: primary human HUVEC with PBMC; actives raise or lower the signal
Procedure: BSK_SAg is a cell-based, multiplexed-readout assay that uses umbilical vein endothelium and peripheral blood mononuclear cells, a human vascular primary cell co-culture, with measurements taken at 24 hours after chemical dosing in a 96-well plate.BSK_SAg_MIG is an assay component measured in the BSK_SAg assay. It measures MIG antibody related to regulation of gene expression using ELISA technology.Data from the assay component BSK_SAg_MIG was analyzed into 1 assay endpoint. This assay endpoint, BSK_SAg_MIG, was analyzed with bidirectional fitting relative to DMSO as the negative control and baseline of activity. Using a type of binding reporter, gain or loss-of-signal activity can be used to understand changes in the signaling as they relate to the gene CXCL9. Furthermore, this assay endpoint can be referred to as a primary readout, because this assay has produced multiple assay endpoints where this one serves a signaling function. To generalize the intended target to other relatable targets, this assay endpoint is annotated to the cytokine intended target family, where the subfamily is chemotactic factor.
The levels of cell surface (or secreted, indicated by the prefix "s") biomarker endpoints were measured by ELISA. Overt cytotoxicity to cells in confluent adherent cultures (all systems other than the BT system) was assessed by measuring total protein levels using sulforhodamine B (SRB) staining in parallel cultures at the time of biomarker measurements, indicated as SRB endpoints. For proliferation assays for adherent cell types, individual cell types are cultured at sub-confluence and relative cell numbers quantified by SRB staining at time points optimized for each system (48 h: 3C and CASM3C systems; 72 h: BT and HDF3CGF systems; 96 h: SAg system). SRB was performed by staining cells with 0.1% SRB after fixation with 10% TCA and reading wells at 560 nm.Viability and proliferation of PBMC (T cells) was quantified by Alamar Blue reduction for the SAg and BT systems. For PBMC viability (referred to as PBMC Cytotoxicity within the assay endpoint names), cells were plated (75,000/well in a 96-well plate) and then chemical samples added for 1 h before addition of activators, SEB and TSST-1 (20 ng/mL final concentration each). Cells were incubated for 90 h. Then, Alamar Blue (20 uL/well) (Invitrogen, Cat DAL1100) was added for 6 h, and the plates were read with a fluorescence microplate reader at 546/580 nm (excitation/emission). For PBMC proliferation, cells were plated and activated as above but incubated for only 16 h prior to addition of Alamar Blue. Plates were read after 6 h.

Row | SMILES | outcome | AC50
1 | Nc1ccc(N=Nc2ccccc2)cc1 | inactive | 
2 | CCCCCCCCCCCCCN1CC(C)OC(C)C1 (stereo not given) | inactive | 
3 | CCCSC(=O)N(CCC)CCC | inactive | 
4 | Cc1ccc([N+](=O)[O-])cc1 | inactive | 
5 | CCN(CC)N=O | inactive | 
6 | COc1cc(C=O)cc2c1[C@H](COC(N)=O)[C@]1(OC(C)=O)ON2C[C@H]2[C@@H]1N2C(C)=O |  | 28.7 µM (active)
7 | CCCCCOC(=O)c1ccccc1C(=O)OCCCCC | inactive | 
8 | CCCCCCCCn1sccc1=O |  | 14.2 µM (active)
9 | Nc1cc(Cl)cc(C(=O)O)c1Cl | inactive | 
10 | [Cl-].[Cl-].[Hg+2] | inactive | 
11 | O=[N+]([O-])c1ccc(Oc2ccc(Cl)cc2Cl)cc1 | inactive | 
12 | CCOC(=O)[C@]1(c2ccccc2)Oc2ccccc2[C@@H]1N | inactive | 
13 | CC(C)(C)C(O)(CCc1ccc(Cl)cc1)Cn1cncn1 (stereo not given) | inactive | 
14 | CS(=O)(=O)NC(=O)c1cc(Oc2ccc(C(F)(F)F)cc2Cl)ccc1[N+](=O)[O-] | inactive | 
15 | CCNS(=O)(=O)C(F)(F)C(F)(F)C(F)(F)C(F)(F)C(F)(F)C(F)(F)C(F)(F)C(F)(F)F | inactive | 49.1 µM (active)
16 | COC(=O)c1ccccc1N | inactive | 
17 | CN(C)c1ccccc1 | inactive | 
18 | Cc1cc(N=Nc2ccccc2C)ccc1N | inactive | 
19 | CC(C)N(Cc1ccccc1)C(=O)C(C)(C)C | inactive | 
20 | CC(C)(O)c1cnn2c(-c3ccc(F)c(-c4c(F)cccc4C#N)c3)cnc2n1 | inactive | 

Row | SMILES | outcome | AC50
21 | C1=Cc2cccc3cccc1c23 | inactive | 
22 | CN(C)C(=O)Nc1ccc(Cl)cc1 | inactive | 
23 | CCC12COCN1COC2 | inactive | 
24 | ClC1=C(Cl)[C@]2(Cl)[C@H]3[C@H]([C@@H]4C=C[C@H]3C4)[C@@]1(Cl)C2(Cl)Cl |  | 35 µM (active)
25 | Clc1ccccc1Cl | inactive | 
26 | OCCCl | inactive | 
27 | Cn1cc(-c2ccccc2)c(=O)c(-c2cccc(C(F)(F)F)c2)c1 | inactive | 
28 | Cc1ccc(N)c(N)c1 | inactive | 
29 | CC(C)(C)OOC(=O)c1ccccc1 | inactive | 
30 | CC(C)(C)OOC(C)(C)CCC(C)(C)OOC(C)(C)C | inactive | 
31 | CCCCC(CC)COC(=O)c1ccc(C(=O)OCC(CC)CCCC)c(C(=O)OCC(CC)CCCC)c1 (stereo not given) | inactive | 
32 | COP(=S)(OC)SCN1C(=O)c2ccccc2C1=O | inactive | 
33 | ClC1=C(Cl)C2(Cl)C3C(Cl)C=CC3C1(Cl)C2(Cl)Cl (stereo not given) |  | 36.8 µM (active)
34 | c1ccc(NNc2ccccc2)cc1 | inactive | 
35 | ClCCOCCCl | inactive | 
36 | CC(O)CCO (stereo not given) | inactive | 
37 | CN(C)[C@@H]1C(=O)C(C(N)=O)=C(O)[C@@]2(O)C(=O)C3=C(O)c4c(O)cccc4[C@@](C)(O)[C@H]3C[C@@H]12 | inactive | 
38 | CNC(=O)Oc1cccc2c1OC(C)(C)C2 | inactive | 
39 | Nc1ccc([N+](=O)[O-])cc1 | inactive | 
